Inconclusive results are not listed. Activity calls are given as the source filed them. Calls come from the whole dose curve; as a rule, active = well fitted activation curve with a large enough effect in the signal ratio in the repeat runs (not every such curve was filed as active); inconclusive = weak or mixed curves, or effect the other way; inactive = flat fitted curve, though single readings scatter; the % refers to the signal ratio.
% is set by controls: 0 for no effect and ±100 for the full control effect.

A short description of this assay: qHTS assay to identify small molecule agonists of the endoplasmic reticulum stress response signaling pathway (AID 1159516). The following applies: ESRE-bla HeLa, ER stress beta-lactamase reporter, 5 h; series mostly up to 61 µM; activation: at the top concentration. The source says:
National Center for Advancing Translational Sciences [NCATS]
NIH Chemical Genomics Center [NCGC]
U.S. Environmental Protection Agency [EPA]
National Institutes of Environmental Health Sciences [NIEHS]
National Toxicology Program [NTP]
U.S. Food and Drug Administration [FDA]
Endoplasmic Reticulum (ER) plays an important role in cellular signaling, protein folding/maturation, stress response, lipid biosynthesis, calcium storage and release etc. Under stress conditions, proteins in ER misfold or unfold, and leading to the expression of ER stress responsive genes. ER stress has been associated with a variety of pathophysiological conditions such as cancer, inflammation, neurodegenerative diseases, diabetes, ischemic heart disease etc. To identify the compounds that induce ER stress response, an ER stress reporter cell line, CellSensor ESRE-bla HeLa (Life Technologies, Carlsbad, CA) containing a beta-lactamase reporter gene under control of the Endoplasmic reticulum Stress Response Element (ESRE) was used to screen Tox21 10K compound library.
Tox21 Assay Protocol Summary:
ESRE-bla HeLa cells were dispensed at 1,500 cells/6 uL of assay medium per well into black wall/clear-bottom 1536-well plates using a Multidrop Combi (ThermoFisher Scientific, Waltham, MA) dispenser. After the assay plates were incubated at 37 C and 5% CO2 for an overnight, 23 nL of compounds dissolved in DMSO, positive controls or DMSO only was transferred to the assay plate by a Pintool station (Kalypsys, San Diego, CA). The assay plates were incubated at 37 C and 5% CO2 for 5 hr. One uL of LiveBLAzer B/G FRET substrate (Life Technologies) was added using a Flying Reagent Dispenser (Aurora Discovery, San Diego, CA) and the plates were incubated at room temperature for 2 hr. Fluorescence intensity (405 nm excitation, 460 nm and 530 nm emissions) was measured using an Envision plate reader (PerkinElmer, Shelton, CT).
For `N#CC(Br)(Br)C(N)=O`, the “activation” value is 3.37% (inactive). Under `Nc1c(Cl)c(F)nc(OCC(=O)O)c1Cl` stands -0.409% (inactive); under `O=C(NC(O)C(Cl)(Cl)Cl)NC(O)C(Cl)(Cl)Cl` (stereo not given), 0.0263% (inactive); under `N#CN=C1SCCN1Cc1ccc(Cl)nc1`, -2.77% (inactive). As for `CCC(C)C(C)(COC(N)=O)COC(N)=O` (stereo not given), the “activation” value was 2.52% (inactive).

On to `CCCOC(=O)c1cncn1C(C)c1ccccc1` (stereo not given), for which the “activation” value was 0.132% (inactive). For `ClCOCCl`, the “activation” value is -0.0611% [at 78.8 µM] (inactive). The result for `CN=CNc1ccc(C)cc1C` reads 5.1% (inactive); that for `ClC1=C(Cl)C2(Cl)C(CBr)CC1(Cl)C2(Cl)Cl` (stereo not given), -1.7% (inactive); that for `Cc1ccc(S(=O)(=O)N[C@@H](CCCCN)C(=O)CCl)cc1`, -4.46% (inactive). `CON(C)C(=O)Nc1ccc(Br)c(Cl)c1`: the “activation” value was -3.22% (inactive).

For `C[C@]12C=CC(=O)C=C1CC[C@@H]1[C@@H]2CC[C@@]2(C)[C@H]1CC[C@]2(C)O`, the “activation” value is -0.0527% (inactive). Under `C=CC(=O)OCCN(C)C` stands 0.0463% (inactive); under `[P]#[In]`, 2.35% (inactive); under `CNC(=O)NC(O)C(Cl)(Cl)Cl` (stereo not given), -0.175% (inactive). Turning to `C/C=C/CC#N`, the “activation” value was 1.59% [at 78.8 µM] (inactive). Take `CNC(=O)Oc1cc(C)c(N(C)C)c(C)c1`: the “activation” value was -4.4% (inactive).

In the case of `C/C(=N\NC(=O)Nc1cc(F)cc(F)c1)c1ncccc1C(=O)O`, the “activation” value was 1.28% (inactive). Under `CC(O)CCl` (stereo not given) stands 0.433% (inactive); under `ClC(Cl)(Cl)Cl`, 4.57% (inactive). `BrCCc1ccccc1`: the “activation” value is -1.4% [at 78.8 µM] (inactive). The result for `BrCC1CO1` (stereo not given) reads -6.04% [at 78.8 µM] (inactive); that for `Oc1ccc(Cc2ccc(O)cc2)cc1`, -2.92% [at 78.8 µM] (inactive); that for `O=C(Cl)C(Cl)Cl`, -0.0836% (inactive). For the compound `COc1ccccc1OC`, the “activation” value is -0.236% (inactive).

As for `CCSC(=O)Cl`, the “activation” value is 1.59% [at 78.8 µM] (inactive). `CC[C@H](O)C(C[C@H](C)N(C)C)(c1ccccc1)c1ccccc1`: the “activation” value was 0.346% [at 78.8 µM] (inactive). For `CC(C)c1ccc(O)cc1`, the “activation” value was 4.75% (inactive). The result for `S=C=S` reads -1.89% (inactive); that for `O=P(O)(O)CN(CP(=O)(O)O)CP(=O)(O)O`, 0.906% [at 28.5 µM] (inactive); that for `Clc1cc2c(cc1Cl)Oc1cc(Cl)c(Cl)cc1O2`, -5.12% [at 0.281 µM] (inactive). Consider `CC(C)[N+](C)(CCC(C(N)=O)(c1ccccc1)c1ccccc1)C(C)C`, for which the “activation” value was 1.11% (inactive). Turning to `CCOC(=O)c1ncn2c1CN(C)C(=O)c1c(I)cccc1-2`, the “activation” value is 0.546% (inactive).

`CCC(C)(C#N)N=NC(C)(C#N)CC` (stereo not given): the “activation” value was 1.88% (inactive). Under `NCC1(CC(=O)O)CCCCC1` stands 1.2% (inactive); under `O=c1[nH]c2ccccc2o1`, -2.07% (inactive); under `COc1cccc(C=O)c1`, 3.06% (inactive).

With `CNC(=O)Oc1ccccc1C(C)C`, the “activation” value is -0.289% (inactive). The result for `CCOC(=O)CCl` reads -0.403% (inactive); that for `CCOP(=S)(OCC)Oc1ccc(Cl)cc1Cl`, 2.44% (inactive).
